Assay outcomes from PubChem.
NIH3T3 tox = NIH 3T3 cell cytotoxicity | NIH 3T3 viability, CellTiter-Glo ATP luminescence, 48-72 h | Potency, µM (series often up to 96.7 µM), for the others: at the highest dose activity change, negative = cytotoxicity, most hits filed as inhibitors | 4.3% of 94,000 active | AID 1345082; also: nearly all actives have a fitted effect of over 55% in size
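Viability of NIH 3T3 cells after 48 or 72 hr compound treatment at 37 °C was assessed by CellTiter-Glo, with luminescence imaged following a 10 min room-temperature step.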
NPR1 antag = human Npr1 receptor antagonism. P16066. HEK293 hNpr1 GloSensor cGMP, ANP-stimulated luminescence. Potency, µM (series often up to 46.3 µM), inactives show at the highest dose activity change, negative = inhibition, hits mostly inhibitors. 1.6% of 76,000 active. AID 1347048; calls by dose curve; also: nearly all actives have a fitted effect of over 60% in size
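HEK293 cells stably expressing human Npr1 and cGMP GloSensor pGS-40F, loaded 2 h with 2% GloSensor reagent, given compound 30 min at room temperature. Luminescence read before and 20 min after 0.1 nM hNppA.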
Luciferase inh = blocks purified firefly luciferase enzyme activity; purified P. pyralis luciferase, luminescence, biochemical; Potency, µM (top dose mostly 115 µM), most hits filed as inhibitors; 2.5% of 76,000 active; also: nearly all actives have a fitted effect of over 65% in size
Target sequence (P08659 whole entry, looked up): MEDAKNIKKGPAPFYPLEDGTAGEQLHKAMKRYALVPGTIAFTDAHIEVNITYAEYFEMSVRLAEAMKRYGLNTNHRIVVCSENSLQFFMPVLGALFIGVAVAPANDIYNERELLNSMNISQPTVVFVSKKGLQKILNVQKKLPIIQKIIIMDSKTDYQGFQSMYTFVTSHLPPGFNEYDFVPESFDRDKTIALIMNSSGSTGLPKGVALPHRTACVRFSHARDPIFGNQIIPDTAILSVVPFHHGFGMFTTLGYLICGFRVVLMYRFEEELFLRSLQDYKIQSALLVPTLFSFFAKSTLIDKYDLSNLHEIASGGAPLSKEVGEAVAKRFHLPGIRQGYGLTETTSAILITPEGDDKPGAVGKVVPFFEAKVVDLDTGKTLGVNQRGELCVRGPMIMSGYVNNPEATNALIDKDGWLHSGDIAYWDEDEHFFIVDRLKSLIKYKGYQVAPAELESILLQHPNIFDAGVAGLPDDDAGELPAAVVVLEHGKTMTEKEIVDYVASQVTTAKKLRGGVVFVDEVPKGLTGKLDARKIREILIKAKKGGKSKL
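Purified P. pyralis luciferase (10nM final) in 50mM Tris acetate pH 7.5, 10mM Mg acetate, 0.01% Tween-20, 0.05% BSA with 10uM D-luciferin and 10uM ATP. Compounds titrated qHTS. Luminescence imaged on CCD.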
HEK cytotox = kills HEK 293 cells. HEK 293 viability, ATP luminescence (CellTiter-Glo), 48-72 h. Potency, µM (top dose mostly 115 µM), for inactives: at the highest dose activity change, negative = cytotoxicity, hits mostly inhibitors. 6.6% of 94,000 active; also: nearly all actives have a fitted effect of over 60% in size
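250 HEK 293 cells/well; compound by pintool; incubated 48 or 72 hr at 37 degree Celsius; CellTiter-Glo added, 10 min RT, luminescence imaged.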
Numbers without * were called inactive; i = inactive; u = inconclusive; x = not tested or not shown; ! = not confirmed by another sample; [ ] = another dose, or the depositor's remark. This is a sample that favours compounds with a hit; in the whole collection about 11% have one here. Unless noted, calls follow the shape of the dose curve; as a rule, active = well fitted curve in the direction sought with a large enough effect; inconclusive = small, poorly fitted or top-dose-only effect, or another doubt; inactive = no such curve, though single readings can be large; an effect the other way counts as inactive or inconclusive. % is scaled to controls: 0 for no effect and ±100 for the full control effect; potency is read from the fitted curve at half-maximal effect.

SMILES	NIH3T3 tox	NPR1 antag	Luciferase inh	HEK cytotox
CCn1ncc(CN2CCCC(C(=O)N3CCN(c4ccccn4)CC3)CCNC(=O)CC2)c1C (centres undefined)	-7%	3%	i	-4%
COCc1ccc2c(c1)c(OC(C)(C)C(=O)NC1CCC(O)CC1)nn2CCC(C)C (centres undefined)	13µM*	-5%[70.6 µM]	i	u
c1cc(Cn2ccc3c(N4CCOCC4)nc(-c4ccc5cn[nH]c5c4)cc32)ccn1	25µM*	-21%[70.6 µM]	i	40µM*
CC(=O)N1CCC(COc2ccc3c(cnn3CC[S+](C)(=O)[O-])c2)CC1	u	-1%[70.6 µM]	u	-25%[172 µM]
COc1ccc(NC(=O)c2ccc3oc(-c4cccnc4OC)nc3c2)cc1	-22%[138 µM]	x	x	u
CN1CCC(NC(=O)Cc2c[nH]c3ncc(-c4ccccc4)cc23)CC1	u	-16%[70.6 µM]	i	u
O=C(c1ccccc1Cl)N1CCC(C(=O)N2CCC(c3nc4ccncc4[nH]3)C2)CC1 (centres undefined)	-15%	x	x	-3%
Cc1nnc(-c2cc(-c3cccc(N(C)C)c3)ccn2)n1Cc1ccncc1	u	0%[70.6 µM]	i	1%[172 µM]
CC1=NS(=O)(=O)N(C)C=C1C(=O)OCc1noc(-c2ccccc2Cl)n1	u	11µM*	u	u
Nc1ncccc1CN1CC(COc2ccccc2)C2(C1)CN(c1ccccc1)C2 (centres undefined)	40µM*	-30%[70.6 µM]	i	35µM*
COc1ccccc1Nc1ccnc(N2CCN(C(=O)c3ccccc3)CC2)n1	35µM*	x	x	u
Cc1nn(-c2ccccc2)c2c1C(C1CC1)N(C1CN(C(=O)C3CCCC3)C1)C2=O (centres undefined)	35µM*	x	x	45µM*
CC1CCc2nn3ccn(CC(=O)Nc4ccccc4)c(=O)c3c2C1 (centres undefined)	-15%	-4%	i	-21%
CC(C)C(=O)N1CCCC1Cc1noc(-c2ccccc2)n1 (centres undefined)	-26%	x	x	-8%
O=C(NCc1cccnc1)c1cn2cc(-c3ccccc3)sc2n1	u	x	x	50µM*
COc1ccc(-c2ccc3ncc(Nc4ccc(OC)c(OC)c4)n3n2)cn1	u	-15%[70.6 µM]	u	u
O=C(Nc1ccc2c(c1)OCCO2)N1CCCC(c2nnnn2-c2ccccc2)C1 (centres undefined)	-27%	x	x	u
Cn1ncc2c(C(=O)NCc3ccccc3)cc(-c3cccnc3)nc21	u	x	x	40µM*
Cc1ncc2n1C(=O)N(C1CCN(Cc3ccccc3)CC1)C2	u	7%[70.6 µM]	i	100µM*!
Cc1ccc2c(n1)N(C)[C@H](CO)CCN(Cc1ccc(OC(F)(F)F)cc1)C2	u	4%[70.6 µM]	i	79µM*
COc1ccc(CNC(=O)c2cc(-c3ccc(F)cc3)nc3c2cnn3C)cc1	40µM*	x	x	45µM*
O=C(c1ccccc1)N1CCc2nc(-c3ccc(Cl)cc3)nc(-c3ccccc3)c2C1	u	5%	i	22µM*
CSCCNC(=O)C1CCCN(c2nccc(Nc3ccccc3F)n2)C1 (centres undefined)	25µM*	x	x	u
O=C(NC1CCCC1)N1CCN(CCCn2nc3n(c2=O)CCCC3)CC1	-27%	x	x	-17%
CN(C)CCNC(=O)c1nc2nc(-c3ccccc3)c(-c3cccnc3)cc2n1C	u	0%[70.6 µM]	i	u
SMILES	NIH3T3 tox	NPR1 antag	Luciferase inh	HEK cytotox
O=C(C1CCCN(Cc2cccc(-c3ccsc3)c2)C1)N1CCN(c2ncccn2)CC1 (centres undefined)	u	x	x	32µM*
CS(=O)(=O)N1CCC(Cc2ccc(C(=O)NCCN3CCOCC3)cc2)CC1	4%	-1%	i	i
COc1ccccc1Cn1c(=O)c(C(=O)N2CCN(C(=O)c3ccccc3)CC2)nc2cccnc21	-25%	x	x	-25%
CNC(=O)c1cc(-c2ccc(CO)cc2)cc2c1OCCN2Cc1cccnc1	45µM*	10%[70.6 µM]	i	-3%[172 µM]
COc1ccc(-c2ccc3ncn(-c4ccc(F)cc4F)c(=O)c3n2)cc1OC	u	0%[70.6 µM]	i	u
Cn1cccc1C(=O)N1CCC(N2C(=O)C3(CCCC3)C2c2ccccc2)CC1 (centres undefined)	-30%	-2%	i	45µM*
O=c1n(-c2ccc([N+](=O)[O-])cc2)nc2n1CCN(Cc1ccc(F)cc1)C2	u	u	i	35µM*
